The record followed here is PubChem BioAssay (NCATS).

Results filed as inconclusive are left out. Unmarked numbers belong to inactive results. The source made the active and inactive calls. The call rests on the fitted dose curve; in most records, active means well fitted inhibition curve with a large enough effect; inconclusive means small, poorly fitted or top-dose-only effect; inactive means flat fitted curve, though single readings scatter. *1 amine or outer side, *2 acyl side, *3 side chain or, on linkers, in order; H or OH if unused. Where a SMILES comes first, the peptide text is derived from it. Bridges are numbered along the chain shown (N, C = ends). [ ]: non-standard residue; d: D form. The star is where a group is joined. ξ: configuration not given here. X10 = NC1=NCCC(C(N[*:1])C(=O)[*:2])N1; ΔAla(3-NHCONH2) = NC(=O)NC=C(N)C(=O)O; ξβ3hOrn = NCCCC(N)CC(=O)*; Dap = NC[CH](N)C(=O)O

The target of assay [1] is Glutathione peroxidase 1 (Homo sapiens) (UniProt P07203). The assay is described as follows: Primary qHTS Assay for Inhibitors of Recombinant Selenoprotein Glutathione Peroxidase 1 (GPX1) (AID 1845191). An outline of the steps:
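GPX1 10 nM, GR 100 nM, GSH 1 mM, NADPH 0.5 mM, CHP 0.5 mM (final). 30-min cpd preincubation, RT. Ex340/Em450 read t=0, t=15 min.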
On the technique in general: Quantitative high-throughput screening tests each substance at several concentrations.

Assay [2] deals with Phospholipid hydroperoxide glutathione peroxidase GPX4 (Homo sapiens) (UniProt P36969). The experiment in a line: Primary qHTS Assay for Inhibitors of Recombinant Selenoprotein Glutathione Peroxidase 4 (GPX4) (AID 1845192). On activity change, negative = inhibition: series mostly up to about 50 µM. The procedure, abridged: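 qHTS, GR-coupled: GPX4 200 nM + cpd 30 min RT → GSH 1 mM, NADPH 0.5 mM, GR 100 nM → CHP 0.5 mM start; fluor 340/450 at t0 and t15 min; no-enzyme wells as control.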
Phospholipid hydroperoxide glutathione peroxidase GPX4 (Homo sapiens), sequence (P36969 whole entry, looked up): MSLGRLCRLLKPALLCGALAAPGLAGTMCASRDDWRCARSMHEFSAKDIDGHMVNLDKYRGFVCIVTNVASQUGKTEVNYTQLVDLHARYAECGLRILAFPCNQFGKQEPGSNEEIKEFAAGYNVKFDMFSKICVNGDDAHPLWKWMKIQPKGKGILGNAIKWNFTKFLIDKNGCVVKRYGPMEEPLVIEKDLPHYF
Further: nearly all actives have a fitted effect of over 65% in size.
On the % scale 0 is the no-effect control and ±100 the full control effect.

Glutathione peroxidase 1 (Homo sapiens), sequence (P07203 whole entry, looked up): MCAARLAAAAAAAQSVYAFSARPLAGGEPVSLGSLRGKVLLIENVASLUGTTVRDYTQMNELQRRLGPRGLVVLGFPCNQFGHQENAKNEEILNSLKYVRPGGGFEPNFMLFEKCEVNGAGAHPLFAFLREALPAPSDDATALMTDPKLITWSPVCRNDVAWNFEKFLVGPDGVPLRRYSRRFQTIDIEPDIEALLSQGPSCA

Regarding `Cc1c(F)cc2c(=O)c(C(=O)O)cn3c2c1CCC3C` (centres undefined), the Potency entry in assay [1] and in assay [2] was “inactive” in each case.

As to `CCCCCC1Nc2cc(C(F)(F)F)c(S(N)(=O)=O)cc2S(=O)(=O)N1` (centres undefined), the Potency entry in assay [1] and in assay [2] was “inactive” in each case.

Regarding `CCN(CC)CCNC(=O)c1ccc(NS(C)(=O)=O)cc1`, the Potency entry in assay [1] and in assay [2] was “inactive” each time.

Turning to `Cc1c(C)c2c(c(C)c1OC(=O)CCC(=O)OCCO)CC[C@@](C)(CCC[C@H](C)CCC[C@H](C)CCCC(C)C)O2`, the Potency result in assay [1] and in assay [2] was “inactive” each time.

On to `Cc1ccc(Cl)c(OCC(O)CNC(C)(C)C)c1` (centres undefined), for which the Potency result in assay [1] and in assay [2] was “inactive” in each case.

Turning to `COC(=O)CCCCC(CCSS/C(CCO)=C(\C)N(C=O)Cc1cnc(C)nc1N)SC(C)=O` (centres undefined), the Potency result in assay [1] and in assay [2] was “inactive” in each case.

On to `Cc1ccccc1N1CCN(CCc2nnc3n2CCCC3)CC1`, for which the Potency entry in assay [1] and in assay [2] was “inactive” in each case.

Take `Cc1cccc(C)c1NC(=O)c1cc(S(N)(=O)=O)c(Cl)cc1O`: the Potency entry in assay [1] and in assay [2] was “inactive” in each case.

Turning to `CNC(=O)c1c(I)c(NC(C)=O)c(I)c(C(=O)O)c1I`, the Potency result in assay [1] and in assay [2] was “inactive” in each case.

Take `O=C(OCC(O)CO)c1ccccc1Nc1ccnc2c(C(F)(F)F)cccc12` (centres undefined): the Potency result in assay [1] and in assay [2] was “inactive” in each case.

Take `Cc1nc(C2CCCCC2)c(-c2ccc(S(N)(=O)=O)c(F)c2)o1`: the Potency entry in assay [1] and in assay [2] was “inactive” in each case.

For the compound `NC(=O)NC1N=C([O][Al])NC1=O` (centres undefined), the Potency entry in assay [1] and in assay [2] was “inactive” each time.

Consider `C[C@@H]1CCC[C@H](C)N1CCCC(O)(c1ccccc1)c1ccccn1` (some centres undefined), for which the Potency result in assay [1] and in assay [2] was “inactive” in each case.

For the compound `O=C(O)c1ccccc1S`, the Potency result in assay [1] and in assay [2] was “inactive” in each case.

Take `O=C1NCCN1CCN1CCC(c2cn(-c3ccc(F)cc3)c3ccc(Cl)cc23)CC1`: the Potency result in assay [1] and in assay [2] was “inactive” in each case.

Take `CCOC(=O)NNc1ccc(N(CC)CC(C)O)nn1` (centres undefined): the Potency result in assay [1] and in assay [2] was “inactive” in each case.

Regarding `O=c1[nH]c(=O)n([C@H]2O[C@H](CO)[C@@H](O)[C@@H]2O)cc1/C=C\Br`, the Potency result in assay [1] and in assay [2] was “inactive” throughout.

As to `CCCCC(CC)CNC(=O)CC(C)OC(=O)CCC(=O)O` (centres undefined), the Potency result in assay [1] and in assay [2] was “inactive” each time.

Consider `CCOC(=O)[C@H](CCc1ccccc1)N[C@@H](C)C(=O)N(CC(=O)O)C1Cc2ccccc2C1`, for which the Potency entry in assay [1] and in assay [2] was “inactive” throughout.

On to `O=C1NC(c2ccccc2)(c2ccccc2)C(=O)N1COP(=O)(O)O`, for which the Potency entry in assay [1] and in assay [2] was “inactive” in each case.

For `NCCCC(N)CC(=O)NCC1NC(=O)C(CO)NC(=O)C(N)CNC(=O)C(C2CCN=C(N)N2)NC(=O)C(=CNC(N)=O)NC1=O` (stereo not drawn) (H-[Dap]S[Dap](ξβ3hOrn)[ΔAla(3-NHCONH2)][X10]; lactam 1-C; configuration not given here), in assay [1], the outcome is “inactive [at 0.4 µM]”. Moreover, in assay [2], the activity change, negative = inhibition was 3.67% [at 0.409 µM].

As to `OCCc1ccccc1`, the Potency entry in assay [1] and in assay [2] was “inactive” each time.

With `CC(Oc1c(Cl)cccc1Cl)C1=NCCN1` (centres undefined), the Potency entry in assay [1] and in assay [2] was “inactive” throughout.

`CO[C@@H]1[C@@H](O[C@@H]2O[C@H](C)[C@@H](O[C@H]3C[C@@](C)(O)[C@@H](O)[C@H](C)O3)[C@H](N(C)C)[C@H]2O)[C@@H](CC=O)C[C@@H](C)[C@@H](O[C@@H]2CC[C@H](N(C)C)[C@@H](C)O2)/C=C/C=C/C[C@@H](C)OC(=O)C[C@H]1OC(C)=O`: the Potency entry in assay [1] and in assay [2] was “inactive” throughout.

On to `CC(C)=CCC/C(C)=C/CC/C(C)=C/C(=O)OCC(=O)[C@@]1(O)CC[C@H]2[C@@H]3CCC4=CC(=O)C=C[C@]4(C)[C@H]3[C@@H](O)C[C@@]21C`, for which the Potency entry in assay [1] and in assay [2] was “inactive” in each case.

As to `NCC[C@H](O)C(=O)N[C@@H]1C[C@H](N)[C@@H](O[C@H]2O[C@H](CN)[C@@H](O)[C@H](O)[C@@H]2O)[C@H](O)[C@@H]1O[C@H]1O[C@H](CO)[C@@H](O)[C@H](N)[C@@H]1O`, in assay [1], the activity, negative = inhibition is -13.8% [at 0.4 µM]. Moreover, in assay [2], the activity change, negative = inhibition is -16.2% [at 0.409 µM].

For `CCCCOCCOC(=O)c1cccnc1`, the Potency result in assay [1] and in assay [2] was “inactive” throughout.

Regarding `CC(C)(Oc1ccc(Cl)cc1)C(=O)OCCCOC(=O)C(C)(C)Oc1ccc(Cl)cc1`, the Potency entry in assay [1] and in assay [2] was “inactive” in each case.

As for `Cc1ccc(C(=O)C(=O)O)cc1C`, the Potency result in assay [1] and in assay [2] was “inactive” each time.

`COc1ccc(-n2nc(CCC(=O)N(C)O)cc2-c2ccc(Cl)cc2)cc1`: the Potency result in assay [1] and in assay [2] was “inactive” in each case.

For the compound `CC(C)(C)C(O)/C=C/c1ccc2c(c1)OCO2` (centres undefined), the Potency result in assay [1] and in assay [2] was “inactive” throughout.

Turning to `CCN(CC)CC(=O)OCC(=O)[C@@]1(O)CC[C@H]2[C@@H]3CCC4=CC(=O)CC[C@]4(C)[C@H]3[C@@H](O)C[C@@]21C`, the Potency result in assay [1] and in assay [2] was “inactive” throughout.

Take `Cc1cccc(N(C)C(=S)Oc2ccc3c(c2)C2CCC3C2)c1` (centres undefined): the Potency entry in assay [1] and in assay [2] was “inactive” throughout.

For `CCOC(=O)C1=C(C)NC(C)=C(C(=O)OCC)C1c1ccccc1/C=C/C(=O)OC(C)(C)C`, the Potency entry in assay [1] and in assay [2] was “inactive” each time.

In the case of `CC(=O)O[C@@H]1CC2C3CCc4cc(OC(=O)c5ccccc5)ccc4C3CCC2(C)[C@H]1OC(C)=O` (some centres undefined), the Potency entry in assay [1] and in assay [2] was “inactive” each time.

Regarding `CCC(=O)O[C@]1(C(=O)COC)[C@@H](C)C[C@H]2[C@@H]3CCC4=CC(=O)C=C[C@]4(C)C3(F)[C@@H](O)C[C@@]21C` (some centres undefined), the Potency result in assay [1] and in assay [2] was “inactive” each time.

Turning to `N=C(N)c1ccc(OCCCOc2ccc(C(=N)N)cc2)cc1`, the Potency entry in assay [1] and in assay [2] was “inactive” throughout.

Take `CN(C)CCOC(c1ccccc1)c1ccc(Br)cc1` (centres undefined): the Potency entry in assay [1] and in assay [2] was “inactive” in each case.

For the compound `O=C(CCOCCOCCOCCOCCC(=O)Nc1c(I)cc(I)c(C(=O)O)c1I)Nc1c(I)cc(I)c(C(=O)O)c1I`, the Potency entry in assay [1] and in assay [2] was “inactive” each time.

On to `NC(=O)C1(N2CCCCC2)CCN(CCCN2c3ccccc3CCc3ccc(Cl)cc32)CC1`, for which the Potency entry in assay [1] and in assay [2] was “inactive” throughout.

In the case of `CCCCCOc1ccccc1/C(=C\SC)n1ccnc1`, the Potency entry in assay [1] and in assay [2] was “inactive” throughout.

With `O=C(C1CCCCC1)N1CC(=O)N2CCCc3ccccc3C2C1` (centres undefined), the Potency result in assay [1] and in assay [2] was “inactive” each time.
